Data: PubChem BioAssay AID1779 (Sanford-Burnham Center for Chemical Genomics, 2009)
In all, about 290,000 compounds went through this assay and about 160 (0.055%) were called active. Cut-off read from the data, not from the text of the source: active = inhibition above about 50%; inactive = the rest. Many of the other results were omitted from the sample, so actives are more common in it than they were.

What follows are compounds tested against Tyrosine-protein phosphatase non-receptor type 22 (Homo sapiens) (UniProt Q9Y2R2) (assay: PTPN22 lymphoid phosphatase activity blockers – biochemical, fluorescence intensity, uHTS (AID 1779;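 note: plate controls were vehicle with enzyme for no effect and no enzyme for full effect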)). Details: recombinant LYP phosphatase, at 11.5 µM, stronger effect = higher value.
Chain of Tyrosine-protein phosphatase non-receptor type 22 (Homo sapiens) (Q9Y2R2 whole entry, looked up): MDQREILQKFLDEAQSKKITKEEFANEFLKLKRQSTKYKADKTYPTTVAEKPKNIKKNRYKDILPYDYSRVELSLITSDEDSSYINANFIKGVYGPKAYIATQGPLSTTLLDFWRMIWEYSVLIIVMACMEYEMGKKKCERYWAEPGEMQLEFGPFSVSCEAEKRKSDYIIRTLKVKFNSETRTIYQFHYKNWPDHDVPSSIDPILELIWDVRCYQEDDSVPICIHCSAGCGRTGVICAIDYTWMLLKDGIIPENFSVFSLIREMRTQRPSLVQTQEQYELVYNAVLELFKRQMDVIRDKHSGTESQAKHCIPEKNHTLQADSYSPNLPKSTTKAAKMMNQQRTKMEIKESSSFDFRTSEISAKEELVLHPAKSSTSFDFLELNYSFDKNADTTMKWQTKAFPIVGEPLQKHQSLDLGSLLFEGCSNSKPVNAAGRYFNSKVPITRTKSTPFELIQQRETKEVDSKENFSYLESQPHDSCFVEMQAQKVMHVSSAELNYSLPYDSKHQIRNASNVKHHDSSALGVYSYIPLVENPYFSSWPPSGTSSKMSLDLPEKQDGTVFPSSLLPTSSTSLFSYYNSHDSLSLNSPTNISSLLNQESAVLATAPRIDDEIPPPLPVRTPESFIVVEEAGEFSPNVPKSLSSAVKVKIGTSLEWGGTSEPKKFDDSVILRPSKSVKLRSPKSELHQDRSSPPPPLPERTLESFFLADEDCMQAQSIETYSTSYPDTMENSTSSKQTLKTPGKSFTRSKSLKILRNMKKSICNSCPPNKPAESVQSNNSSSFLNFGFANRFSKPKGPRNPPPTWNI
For `Cn1nc(-c2ccc(Cl)cc2)nc2c(=O)n(C)c(=O)nc1-2`, the inhibition was -0.7% (inactive).
In the case of `O=C(N/N=C/c1ccccn1)c1ccccc1`, the inhibition is reported as 2.8% (inactive).
With `N#C/C(=C\c1ccccc1O)C(=O)Nc1cccnc1` the inhibition was -9% (inactive).
`CC(=O)Nc1ccc(NC(=O)CSc2ccc(-c3sc(C)nc3C)nn2)cc1` was tested, and the inhibition was -10.3% (inactive).
For `c1cc(OCCCN2CCCCC2)ccc1CN1CCCCC1`, the inhibition was -8% (inactive).
In the case of `O=C(Cc1cccs1)N1CCN(c2ccc(F)cc2)CC1`, the inhibition is reported as -8.1% (inactive).
With `COc1cc(/C=N/NC(=O)c2cc(-c3ccccc3OC(C)C)nc3ccccc23)ccc1O` the inhibition was 4.4% (inactive).
For `Cc1cc2oc(=O)cc(CN(C)Cc3ccccc3F)c2cc1Cl`, the inhibition was -0.7% (inactive).
`COc1ccc(C(C#N)(CCC#N)CCC#N)cc1OC` was tested, and the inhibition was 56.1% (active).
With `OCCC1CN(Cc2cccn2-c2ncccn2)CCN1C1CCCC1` (stereo unspecified) the inhibition was -9.8% (inactive).
`Cc1ccc2c(c1)N(C(=O)CCC(=O)NCc1ccccc1)CC(C)O2` (stereo unspecified) was tested, and the inhibition was -6.7% (inactive).
With `Cc1ccc(CNC(=O)c2cncc(Br)c2)cc1` the inhibition was -2.9% (inactive).
For `CC(C)Cc1nc(S(=O)(=O)c2ccc(Cl)cc2)c(N2CCOCC2)o1`, the inhibition was 81.8% (active).
For `CCN(CCO)Cc1csc2ccc(C(C)(C)C)cc12`, the inhibition was 52.5% (active).
In the case of `CCN(CCO)Cc1csc2ccc(Br)cc12`, the inhibition is reported as -8.6% (inactive).
In the case of `O=C(Nc1ccccc1C(=O)NCCc1ccccc1)c1ccco1`, the inhibition is reported as -1.8% (inactive).
`COc1cc(/C=C2/NC(=O)NC2=O)cc(Br)c1OCc1cccc(C(=O)O)c1` was tested, and the inhibition was 4.5% (inactive).
With `Cc1nnc(SCC(=O)NC(=O)Nc2ccc3c(c2)OCCO3)n1N` the inhibition was -13% (inactive).
With `CC1=NNC(=O)C1CCC(=O)N/N=C(\C)c1ccccc1` (stereo unspecified) the inhibition was -4.6% (inactive).
In the case of `O=C(COc1ccc(Cl)cc1Cl)Nc1ccc(Cl)cn1`, the inhibition is reported as -4.3% (inactive).
`CCCCCOc1ccc(Cl)cc1CN1CCOCC1` was tested, and the inhibition was -8.9% (inactive).
With `O=C(O)CCCNc1cc(N2CCC3(CC2)OCCO3)c2noc3c2c1C(=O)c1ccccc1-3` the inhibition was 75.6% (active).
`CC(NC(=O)CN1CCN(c2ccccc2F)CC1)c1ccccc1` (stereo unspecified) was tested, and the inhibition was -13% (inactive).
For `CCCOc1ccc(CN2CCOCC2)cc1OC`, the inhibition was -8% (inactive).
In the case of `CC(C)CC1=NN(C(=O)c2ccco2)C(O)(C(F)(F)F)C1` (stereo unspecified), the inhibition is reported as -6.1% (inactive).
For `O=C(c1cc2cc(Cl)ccc2[nH]1)N1CCN(C(=O)c2ccco2)CC1`, the inhibition was -9.3% (inactive).
For `COC(=O)CCCC1=CC2=C(c3ccccc3)C(=O)C(C)(OC(=O)C3CCCC3)C(=O)C2=CN1CCN1CCOCC1` (stereo unspecified), the inhibition was -3.1% (inactive).
With `COCCn1nnnc1C(c1cccc(C(F)(F)F)c1)N1CCOCC1` (stereo unspecified) the inhibition was -7% (inactive).
With `Cc1occc1C(=O)NNS(=O)(=O)c1ccc([N+](=O)[O-])cc1` the inhibition was -10.5% (inactive).
For `COC(=O)CSCC(=O)Nc1nnc(-c2cccc(C)c2)s1`, the inhibition was 5% (inactive).
In the case of `COc1ccc(-c2nnn(CC(=O)N(CCCO)C(C(=O)NC3CCCC3)c3ccncc3)n2)cc1` (stereo unspecified), the inhibition is reported as -4.7% (inactive).
With `Cc1c(Cl)cccc1NC(=S)N=Nc1c(O)n(CN2CCOCC2)c2ccccc12` the inhibition was -0.8% (inactive).
With `Cc1ccc(C)n1-c1ccc(-c2ccn[nH]2)cc1` the inhibition was 50% (active).
With `Cc1ccc(OCC(=O)N/N=C\c2ccco2)c(C)c1` the inhibition was 51.3% (active).
`CCc1nnc(NS(=O)(=O)c2ccc(NC(=O)c3cccc4ccccc34)cc2)s1` was tested, and the inhibition was 1.6% (inactive).
`CC/C(=N\O)c1c(O)c2c(n(-c3ccccc3)c1=O)CCCC2` was tested, and the inhibition was 3.9% (inactive).
`COCCN(C(=O)COC(=O)c1cccc2ccccc12)c1c(N)n(Cc2ccccc2)c(=O)[nH]c1=O` was tested, and the inhibition was -10.3% (inactive).
For `Cc1ccc(NC(=O)COC(=O)c2cc(-c3cccs3)nn2-c2ccccc2)cc1[N+](=O)[O-]`, the inhibition was 74.9% (active).
In the case of `CCC(C)n1c(C)nc2c(c1=O)c1nc3ccccc3nc1n2CCC1=CCCCC1` (stereo unspecified), the inhibition is reported as 7.5% (inactive).
With `O=c1c(Cc2ccc(F)cc2)c(O)ccn1C1CC1` the inhibition was -9% (inactive).
`Cc1cccc(N2CCN(C(=O)c3ccc(Cl)c(NC4=NC5CS(=O)(=O)CC5S4)c3)CC2C)c1` (stereo unspecified) was tested, and the inhibition was -0.7% (inactive).
With `CS(=O)(=O)N(CC(=O)Nc1ccccc1Br)Cc1ccccc1` the inhibition was -4.5% (inactive).
With `O=C(c1cc2cc(F)ccc2[nH]1)N1CCN(C(=O)c2ccco2)CC1` the inhibition was 95.1% (active).
`CCCN1C(=O)C(O)(CC(=O)c2ccc3c(c2)OCCO3)c2ccccc21` (stereo unspecified) was tested, and the inhibition was 3.1% (inactive).
`CN(C)/C=N/NC(=O)c1ccccc1` was tested, and the inhibition was -9.5% (inactive).
For `O=C(CC1C(=O)N(Cc2ccccc2)C(=S)N1CCN1CCOCC1)Nc1ccc(F)cc1` (stereo unspecified), the inhibition was 74.9% (active).
In the case of `CN(C)S(=O)(=O)N1CCc2ccc(NC(=O)C3CCCO3)cc2C1` (stereo unspecified), the inhibition is reported as -10.7% (inactive).
For `C=CCN(CC=C)C(=S)NC(=O)/C=C/c1ccc(C)cc1`, the inhibition was 65.4% (active).
In the case of `CCn1c(SCC(=O)N/N=C(/C)c2ccncc2)nc2ccccc21`, the inhibition is reported as -6.6% (inactive).
In the case of `C=CCn1c(C)cc(C(=O)CN2NS(=O)(=O)c3ccccc3C2=O)c1C`, the inhibition is reported as -3.8% (inactive).
For `CCOC(=O)c1ccc2c(c1)C1C=CCC1C(C(=O)O)N2` (stereo unspecified), the inhibition was 19.2% (inactive).
In the case of `CCOC(=O)CSc1nc2ccccc2c(=O)n1CC`, the inhibition is reported as 1.2% (inactive).
`CCOc1ccc(C2C(C#N)=C(N)Oc3cc(C)n(CCN(C)C)c(=O)c32)cc1OCC` (stereo unspecified) was tested, and the inhibition was -1.7% (inactive).
In the case of `O=S(=O)(CCc1ccncc1)C1Cc2cccc3cccc1c23` (stereo unspecified), the inhibition is reported as -6.1% (inactive).
`O=C(NCCCN1CCCC1=O)c1cccs1` was tested, and the inhibition was 2.8% (inactive).
In the case of `CCOC(=O)c1cnc2c(C)c(C)ccc2c1NCCN1CCOCC1`, the inhibition is reported as -7.3% (inactive).
With `CC1Cc2ccccc2N1CC(=O)Nc1cccc(S(N)(=O)=O)c1` (stereo unspecified) the inhibition was 52.1% (active).
For `COCCNC(=O)c1ccc2c(Cl)c3c(nc2c1)CCC3`, the inhibition was -7.1% (inactive).
With `O=C(O)c1cccc(NC(=O)c2ccc3c(c2)C(=O)N(c2cccc([N+](=O)[O-])c2)C3=O)c1` the inhibition was -2% (inactive).
For `N/C(=N\N=C\c1ccco1)SC1CC(=O)N(c2ccccc2)C1=O` (stereo unspecified), the inhibition was -2.9% (inactive).
With `Cc1ccc(-n2cc(CN3CCN(C(=O)c4ncn[nH]4)CC3)c(-c3ccc(F)cc3)n2)cc1` the inhibition was -3.9% (inactive).
With `CC(C)c1c(O)c2c(n(-c3ccccc3)c1=O)CCCC2` the inhibition was 1% (inactive).
With `CCCC(=O)Nc1ccc(Cl)c(NC(=O)CC)c1` the inhibition was -12.2% (inactive).
`CSc1nsc(SCC(=O)Nc2cccc(NC(C)=O)c2)n1` was tested, and the inhibition was -3.8% (inactive).
`O=C(NCCc1ccccn1)C1CCN(S(=O)(=O)c2ccc(Cl)cc2)CC1` was tested, and the inhibition was -6.8% (inactive).
`Cc1ccc(N2CCN(CCCCN3C(=O)C4CCCN4C3=O)CC2)cc1` (stereo unspecified) was tested, and the inhibition was 62.7% (active).
In the case of `CC(C)N(C(=O)CSc1nc2ccccc2n1Cc1ccccc1F)C(C)C`, the inhibition is reported as 5.2% (inactive).
`CC(O)CNc1nc2c(c(=O)n(Cc3ccc(Cl)c(Cl)c3)c(=O)n2C)n1C` (stereo unspecified) was tested, and the inhibition was -3.6% (inactive).
In the case of `O=C(NC(=S)Nc1ccccc1C(=O)O)c1ccc(-c2ccc(Br)cc2)o1`, the inhibition is reported as 1.2% (inactive).
With `Cc1ccc(NC(=Nc2ccc(Br)cc2)N2CCOCC2)cc1C` the inhibition was -2.9% (inactive).
In the case of `CCC(=O)Nc1ccc2nc3c(=O)[nH]c(=S)[nH]c3nc2c1`, the inhibition is reported as -5.4% (inactive).
With `CC(=O)Nc1ccc(S(=O)(=O)N2CCC(NC(=O)C(Cc3ccc(C)cc3)NC(C)=O)CC2)cc1` (stereo unspecified) the inhibition was -16% (inactive).
For `COc1ccc(OCC(=O)Nc2ccccc2OC(F)F)cc1`, the inhibition was -1.4% (inactive).
In the case of `CC1=NN(C(=O)c2ccc(Cn3ccc([N+](=O)[O-])n3)cc2)C(O)(C(F)(F)F)C1` (stereo unspecified), the inhibition is reported as 63.4% (active).
In the case of `NN1C(=O)/C(=C2/Sc3ccccc3N2CCCS(=O)(=O)O)SC1=S`, the inhibition is reported as -6.6% (inactive).
In the case of `COc1ccc(C2CC(=O)OC3=C2C(=O)CC(C)(C)C3)c(OC)c1` (stereo unspecified), the inhibition is reported as -2.3% (inactive).
With `CN(C)CCCNc1nc(-c2ccccc2)nc2ccccc12` the inhibition was -1.4% (inactive).
With `Cc1ccc(C(=O)N2CCN(S(=O)(=O)N3CCCCC3)CC2)cc1` the inhibition was -11.4% (inactive).
With `COc1cc(/C=C2\SC(=O)N(c3ccccc3Cl)C2=O)cc([N+](=O)[O-])c1O` the inhibition was 11.7% (inactive).
With `CN1CCN(C(=O)c2cc3cc(F)ccc3[nH]2)CC1` the inhibition was -9.9% (inactive).
With `COc1cc(/C=C(\C#N)C(=O)Nc2cccc(C(=O)O)c2)ccc1OCc1ccc(Cl)cc1` the inhibition was 15% (inactive).
With `O=C(CCCCn1c(=O)c2ccccc2n(Cc2ccccc2)c1=O)NC1CCN(Cc2ccccc2)CC1` the inhibition was -1.4% (inactive).
`Cc1c(C)n(C(=O)CN2CCN(c3ccccn3)CC2)c2ccccc12` was tested, and the inhibition was 5.2% (inactive).
In the case of `C/C(=N\NC(=O)c1c(-c2ccccc2Cl)noc1C)c1cccc(NC(=O)C(C)C)c1`, the inhibition is reported as 77.1% (active).
`c1ccc2c(CN3CCOCC3)csc2c1` was tested, and the inhibition was -4.5% (inactive).
For `O=C(NC1CCN(Cc2ccccc2)CC1)C1CCCN(c2nnc(-n3cccc3)s2)C1` (stereo unspecified), the inhibition was -1.4% (inactive).
`COc1ccccc1N1CCN(C(=O)C2CCN(C(=O)c3ccccc3Cl)CC2)CC1` was tested, and the inhibition was 69.4% (active).
With `Nc1ccc2nc3c(=O)n(C4CCCCC4)c(=O)[nH]c3nc2c1` the inhibition was 4.7% (inactive).
With `O=C(c1ccncc1)N1CCN(C(=O)c2ccncc2)CC1` the inhibition was 67% (active).
With `COc1ccccc1N1CCN(C(=O)C2CCN(C(=O)c3ccccc3C)CC2)CC1` the inhibition was -10.9% (inactive).
In the case of `COc1ccc(NC(=O)C2CCCN(S(=O)(=O)c3c(C)n[nH]c3C)C2)c(OC)c1` (stereo unspecified), the inhibition is reported as -2% (inactive).
With `COc1ccc2[nH]c(C)c(CCNC(=S)Nc3cc(C)ccc3C)c2c1` the inhibition was 83.2% (active).
With `N#C/C(=C\c1ccc(OCc2ccccc2)cc1)C(=O)Nc1ccc(C(=O)O)cc1` the inhibition was 3% (inactive).
With `C(=N\Nc1nc(-c2ccccc2)cs1)/c1cccnc1` the inhibition was 4.2% (inactive).
For `COc1ccc(S(=O)(=O)N2CCCCCC2)cc1C(=O)OCc1c(C)noc1C`, the inhibition was 50.5% (active).
`CCOc1ccc(Cl)cc1/C=N/NC(=O)c1ccccc1` was tested, and the inhibition was -4.5% (inactive).
